A selection follows.
aSyn 5UTR act – Activators via SNCA 5'UTR binding, MLPCN | 7.1% of 300,000 active | activity score, % (tested at 7.5 µM), hits read low | AID 1814 | alpha-synuclein 5'UTR reporter, activators screen; in the data active = activity score below about -60%
Starred values were filed as active, the others as inactive.

SMILES | aSyn 5UTR act
CN(C(=O)c1ccc(NC(=O)c2ccco2)cc1)c1ccccc1 | -75.6*
COCCn1c(C(F)(F)F)ccc(NC(=O)c2ccccc2)c1=O | -96.5*
COc1ccc(S(=O)(=O)n2ccc(-c3cnc(-c4ccccc4)s3)n2)cc1 | -139.9*
COc1ccc(NC(=O)c2ccc(Oc3ncccn3)cc2)cc1 | -84.1*
COc1ccc(-n2c(C)nc3c(cnn3-c3ccc(C)c(C)c3)c2=O)cc1 | -84.9*
O=C(CNC(=O)c1ccccc1F)N/N=C/c1cccs1 | -93.7*
O=C(Nc1ccc2c(c1)CCC2)c1ccccc1Br | -128.6*
COc1ccc(NC(=O)c2[nH]c(C)c(C(C)=O)c2C)cc1 | -193.5*
CC1CCN(CC(CS(=O)(=O)c2ccc([N+](=O)[O-])cc2)N2CCC(C)CC2)CC1 (stereo not given) | -65.5*
Cc1cccc(/C=C2\Oc3cc(OS(C)(=O)=O)ccc3C2=O)c1 | -63.8*
Clc1cccc(N/N=C/c2ccc(N3CCOCC3)cc2)c1 | -183.1*
CCCCNC(=O)c1cc(-c2ccc(OC)cc2)on1 | -143.6*
Fc1ccc(-n2nnc(-c3cccnc3Cl)n2)cc1 | -86.4*
CC(/C=N/Nc1ccc2nncn2n1)=C\c1ccccc1 | -71.9*
CNS(=O)(=O)c1ccc2nc(NC(=O)/C=C/c3ccco3)sc2c1 | -230.3*
Cc1ccc(Nc2ncnc3c2oc2ccccc23)cc1 | -114.5*
Cc1cccc(C(=O)Nc2nnc(SCC(=O)NC3CC3)s2)c1 | -66.4*
COc1cccc(/C=C2\SC(N3CCCC(C)C3)=NC2=O)c1OC (stereo not given) | -99.9*
Oc1ccc(/C=N/Nc2ccnc3cc(Cl)ccc23)c(O)c1 | -226.6*
O=[N+]([O-])c1ccccc1S(=O)(=O)Oc1ccc(C(=S)N2CCOCC2)cc1 | -62.3*
c1ccc(Cn2cc(CSc3ccccc3)nn2)cc1 | -137.1*
COc1cccc(/C=N/Nc2ncnc3c2ncn3Cc2ccccc2)c1O | 101.9
O=C(NNC(=S)Nc1ccc(Br)cc1)c1ccccc1 | -107.3*
COc1ccc(C(=O)COC(=O)c2cccnc2Cl)c(OC)c1 | -144.2*
CC(=O)Nc1nc(COc2ccccc2)cs1 | -136.8*
SMILES | aSyn 5UTR act
O=c1c(Cl)c(NCCCO)cnn1-c1nc2ccccc2[nH]1 | -232.0*
O=C(CCc1nnc(-c2ccc(-c3ccccc3)cc2)o1)NCCc1ccccn1 | 90.3
COc1ccc(C(=O)Nc2cc(C)c(NC(=O)c3ccccn3)cn2)cc1 | -77.7*
O=c1[nH]c(N/N=C\c2ccc3c(c2)OCO3)nc2ccccc12 | -161.0*
COc1ccc2c(C(=O)CN3CCC(C)CC3)c[nH]c2c1 | -76.0*
COc1cc(/C=N\n2nnnc2N)ccc1OCc1ccc(F)cc1 | -65.3*
COc1ccc(Cn2c(-c3ccco3)nc3oc4cc(OC)ccc4c(=O)c3c2=O)cc1 | -91.6*
CNC(=O)c1ccc(NC(=O)Nc2ccccc2)cc1 | -71.1*
Cc1ccc(NC(=O)c2cc3ccccc3cc2O)cc1 | -179.4*
COc1ccc(N2Cc3ccccc3/C2=N\C(=O)Nc2ccccc2)cc1 | -64.4*
CC1CN(C(=O)c2ccc(COc3ccc(C(C)C)cc3)o2)CC(C)O1 (stereo not given) | -110.2*
CCCCCCCCSc1nnc(-c2ccc(OC)cc2)o1 | 111.2
Cc1cccc(NC(=S)NCc2ccccn2)c1 | -76.7*
Cc1ccc2nc(-c3ccc(NC(=S)NC4CC(C)(C)NC(C)(C)C4)cc3)sc2c1 | 120.9
CSC1=NC(C(Cl)(Cl)Cl)N=C(c2ccc(C)cc2)N1 (stereo not given) | 118.2
Cc1ccc2nc(/N=C(\N)NC(=O)NC3CCCCC3)nc(C)c2c1 | -149.4*
COc1ccc(C(=O)CC(=O)c2ccccc2)cc1 | -125.0*
CC(=O)Nc1ccc(-c2nnc(SCC(=O)Nc3ccc4c(c3)oc3ccccc34)n2C)cc1 | -92.0*
Cn1c(=O)c(C(=O)c2ccc(S(C)(=O)=O)c(Cl)c2Cl)c(O)c2ccccc21 | -84.5*
Cc1cnc(NC(=O)COc2ccccc2Cl)s1 | 82.0
CC1CCc2sc(NC(=S)NC(=O)c3ccccc3)c(C#N)c2C1 (stereo not given) | -141.2*
CCN(CC)c1ccc(/C=N/N2CCOCC2)cc1 | -151.5*
CCCS(=O)(=O)c1cnc(C2COc3ccccc3O2)nc1N (stereo not given) | 67.8
CCCCOC(=O)Nc1ccc(C(C)C)cc1 | -276.1*
Cc1nn(-c2ccccc2)c(C)c1CCC(=O)O | -106.8*
SMILES | aSyn 5UTR act
O=C(Nc1ccc(NC(=O)c2ccco2)c(Cl)c1)c1ccccc1 | -99.5*
Cc1ccc(CNc2ccc3c(c2)ncn3C(C)C)cc1 | -143.8*
COc1ccccc1NC(=O)C(=O)Nc1ccccn1 | -167.0*
Cc1ccc(NC(=O)N2CCCCCC2)cc1C | -90.2*
Cc1ccc(NC(=O)CSc2ccc(-c3ccc4c(c3)OCO4)nn2)cc1F | -76.0*
Oc1c(CN2CCOCC2)cc(COCc2ccccc2)c2cccnc12 | 114.2
CCC1(C)Cc2c(sc3nc(SC)n(Cc4ccccc4)c(=O)c23)CO1 (stereo not given) | -117.6*
Cc1nn(Cc2c(Cl)cccc2Cl)c(C)c1NC(=O)c1cn(-c2ccccc2)nc1-c1ccccc1 | 122.3
Cc1cccc(S(=O)(=O)Nc2ccc(-c3nc4ccc(C)cc4s3)cc2)c1 | -171.8*
CCOC(=O)c1sc(NC(=S)NC(=O)C2CC2)cc1C | -84.6*
COc1ccc(/C=C/C(=O)Nc2cc(C)on2)cc1 | -216.3*
O=C(c1cc2ccccc2oc1=O)N1CCN(c2ncccn2)CC1 | -91.7*
Cc1ccc(-c2cc(C(=O)Nc3nn[nH]n3)c3ccccc3n2)cc1 | -69.0*
CCS(=O)(=O)n1nc(-c2ccccc2)nc1NCc1ccco1 | -70.7*
Cc1ccccc1-c1nnc(-c2ccc(Br)cc2)o1 | -175.0*
CC(C)CC(=O)N/C(N)=N/c1nc2ccccc2o1 | -159.6*
COc1ccc(C2=NN(CN3C(=O)C(=O)c4ccccc43)C(c3ccc(OC)cc3)C2)cc1 (stereo not given) | -181.9*
CCCCC(=O)Nc1nc2c(s1)COc1ccccc1-2 | -107.0*
Fc1ccc(CSc2nnc(-c3ccccn3)o2)cc1 | -196.1*
O=C(COc1ccc(Br)cc1Br)NC1CCCC1 | -112.8*
O=c1c2ccccc2oc2cc(C#CC3(O)CCCCC3)ccc12 | 77.3
O=C(c1cc2ccccc2oc1=O)N(Cc1ccco1)C1CCS(=O)(=O)C1 (stereo not given) | -97.0*
Cc1cccc(NC(=O)c2ccc(Cl)c(S(=O)(=O)N3CCCCC3)c2)n1 | -79.3*
Cc1ccc(-c2nnc(CCC(=O)NCC3C4CC5CC(C4)CC3C5)o2)s1 (stereo not given) | -170.2*
COc1ccccc1-c1cc(C(=O)Nc2ccccc2SC)no1 | -95.5*
SMILES | aSyn 5UTR act
CCSc1nnc(NC(=O)c2cc3c(s2)CCCC3)s1 | -187.5*
CC(C)c1cc(CNC(=O)CCc2nnc(CCCc3ccccc3)o2)on1 | -76.9*
COc1ccc(-c2nnc(NC(=O)c3ccc4c(c3)OCCO4)o2)cc1 | 104.7
Cc1ccn(C(=O)c2ccc(NC(=O)C3CCCCC3)cc2)n1 | -70.4*
CCCCN1CCc2c([nH]c3ccccc23)C1=O | -127.6*
O=C(/C=C/c1ccco1)NC(=S)Nc1ccccn1 | -127.5*
Cc1ccc(-c2cc(N)n(-c3ccccc3)n2)cc1 | -115.2*
COc1ccc(N/N=C(\C#N)C(=N)N2CCCCC2)cc1 | -82.3*
Cc1nn(-c2ccccc2)c(C)c1/C=N/NC(=O)c1cc(-c2ccccc2)n[nH]1 | 82.1
COc1cc(OC)cc(C(=O)Nc2ccc(C(=O)c3ccncc3)cc2)c1 | -71.9*
COc1ccc(NS(=O)(=O)c2cc(C)ccc2NC(=O)c2cc(C)oc2C)cc1 | 103.5
CN1C2=CC=CC=CC2=[N+](C)C12C([N+](=O)[O-])=CC(=[N+]([O-])[O-])C=C2[N+](=O)[O-] (stereo not given) | -73.2*

Assay outcomes as filed in PubChem.
